Test results: PubChem BioAssay AID1159580 (chemical genetic matrix, 2015)
Hit rate of the full screen: of about 5,500 compounds, about 2,000 (36%) were called active. About 18% were inconclusive and are not listed. No stated cut-off is given here; in the data, active means normalized growth mostly below about 0.91 (no sharp cut-off); inconclusive means no clear call, values can overlap the other calls; inactive means mostly above about 0.92. The list shows a part of the results.

Experiment: chemical genetic growth profiling, strain panel (AID 1159580);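 further: tested at 20 µM; growth read once vehicle control cultures reached saturation at 30 °C; 1 = growth at the plate median or of vehicle wells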
Settings: S. cerevisiae deletion strains, growth OD

Measured: normalized growth

CC[C@]1(O)CC2CN(CCc3c([nH]c4ccccc34)[C@@](C(=O)OC)(c3cc4c(cc3OC)N(C)[C@H]3[C@@](O)(C(=O)OC)[C@H](OC(C)=O)[C@]5(CC)C=CCN6CC[C@]43[C@@H]65)C2)C1 (some centres undefined)
inactive: locus YAL021C, strain ccr4, stronger effect = lower value 1 | locus YAL026C, strain drs2, stronger effect = lower value 0.948 | locus YAL030W, strain snc1, stronger effect = lower value 0.985 | locus YBL061C, strain skt5, stronger effect = lower value 0.975 | locus YBR009C, strain hhf1, stronger effect = lower value 0.941 | locus YBR023C, strain chs3, stronger effect = lower value 0.984 | locus YBR171W, strain sec66, stronger effect = lower value 0.959 | locus YBR231C, strain swc5, stronger effect = lower value 0.982 | locus YBR279W, strain paf1, stronger effect = lower value 0.98 | locus YCL011C, strain gbp2, stronger effect = lower value 0.983 | locus YCL016C, strain dcc1, stronger effect = lower value 1.01 | locus YCL061C, strain MRC1, stronger effect = lower value 1.02 | locus YCL069W, strain vba3, stronger effect = lower value 0.969 | locus YCR088W, strain abp1, stronger effect = lower value 0.974 | locus YDL005C, strain med2, stronger effect = lower value 0.972 | locus YDL040C, strain nat1, stronger effect = lower value 0.969 | locus YDR001C, strain nth1, stronger effect = lower value 0.973 | locus YDR069C, strain doa4, stronger effect = lower value 1 | locus YDR137W, strain rgp1, stronger effect = lower value 0.979 | locus YDR159W, strain sac3, stronger effect = lower value 0.928 | locus YDR195W, strain ref2 0.951 | locus YDR297W, strain sur2, stronger effect = lower value 0.975 | locus YDR334W, strain swr1, stronger effect = lower value 0.955 | locus YDR335W, strain msn5, stronger effect = lower value 0.981 | locus YDR392W, strain spt3, stronger effect = lower value 0.859 | locus YEL003W, strain gim4, stronger effect = lower value 0.954 | locus YEL037C, strain rad23, stronger effect = lower value 0.963 | locus YEL061C, strain CIN8 (second series), stronger effect = lower value 0.962 | locus YER015W, strain faa2, stronger effect = lower value 0.961 | locus YER016W, strain bim1, stronger effect = lower value 0.989 | locus YER111C, strain swi4, stronger effect = lower value 0.972 | locus YER155C, strain BEM2 (second series), stronger effect = lower value 0.907 | locus YFR010W, strain ubp6, stronger effect = lower value 0.948 | locus YGL167C, strain pmr1, stronger effect = lower value 0.972 | locus YGL173C, strain kem1, stronger effect = lower value 0.976 | locus YGL227W, strain vid30, stronger effect = lower value 0.947 | locus YGL240W, strain doc1, stronger effect = lower value 0.954 | locus YGL253W, strain hxk2, stronger effect = lower value 1.01 | locus YHR013C, strain ard1, stronger effect = lower value 0.949 | locus YHR027C, strain rpn1, stronger effect = lower value 0.957 | locus YHR030C, strain SLT2, stronger effect = lower value 0.991 | locus YHR079C, strain IRE1, stronger effect = lower value 0.975 | locus YHR142W, strain chs7, stronger effect = lower value 1.02 | locus YJL092W, strain hpr5, stronger effect = lower value 0.973 | locus YJL095W, strain BCK1 (second series), stronger effect = lower value 0.978 | locus YJL095W, strain BCK1, stronger effect = lower value 0.992 | locus YJL115W, strain asf1, stronger effect = lower value 0.956 | locus YJL129C, strain trk1, stronger effect = lower value 0.986 | locus YJL154C, strain vps35, stronger effect = lower value 0.965 | locus YJL164C, strain tpk1, stronger effect = lower value 0.956 | locus YJL166W, strain qcr8, stronger effect = lower value 0.998 | locus YJL187C, strain SWE1, stronger effect = lower value 0.974 | locus YJR066W, strain TOR1, stronger effect = lower value 0.965 | locus YKL160W, strain elf1, stronger effect = lower value 1.05 | locus YKR026C, strain gcn3, stronger effect = lower value 0.975 | locus YKR091W, strain srl3, stronger effect = lower value 0.98 | locus YLL001W, strain dnm1, stronger effect = lower value 1.05 | locus YLL026W, stronger effect = lower value 0.979 | locus YLL041C, strain sdh2, stronger effect = lower value 0.964 | locus YLR027C, strain aat2, stronger effect = lower value 0.987 | locus YLR113W, strain HOG1, stronger effect = lower value 0.955 | locus YLR221C, strain rsa3, stronger effect = lower value 1.04 | locus YLR258W, strain gsy2, stronger effect = lower value 0.979 | locus YLR262C, strain YPT6 (second series), stronger effect = lower value 0.968 | locus YLR320W, strain mms22, stronger effect = lower value 1.04 | locus YLR342W, strain FKS1, stronger effect = lower value 0.977 | locus YLR357W, strain rsc2, stronger effect = lower value 0.974 | locus YLR370C, strain arc18, stronger effect = lower value 0.989 | locus YLR384C, strain iki3, stronger effect = lower value 0.967 | locus YML120C, strain ndi1, stronger effect = lower value 1.01 | locus YMR058W, strain fet3, stronger effect = lower value 0.977 | locus YMR125W, strain sto1, stronger effect = lower value 1.02 | locus YMR129W, stronger effect = lower value 0.967 | locus YMR205C, strain PFK2, stronger effect = lower value 1.01 | locus YMR231W, strain pep5, stronger effect = lower value 0.966 | locus YNL071W, strain lat1, stronger effect = lower value 0.963 | locus YNL183C, strain NPR1, stronger effect = lower value 0.928 | locus YNL209W, strain ssb2, stronger effect = lower value 0.973 | locus YNL248C, strain rpa49, stronger effect = lower value 1.04 | locus YNL322C, strain KRE1 (second series), stronger effect = lower value 0.977 | locus YNR049C, strain mso1, stronger effect = lower value 0.969 | locus YOR001W, strain rrp6, stronger effect = lower value 0.923 | locus YOR070C, strain gyp1, stronger effect = lower value 1 | locus YOR080W, strain dia2, stronger effect = lower value 0.96 | locus YOR083W, strain WHI5, stronger effect = lower value 1.04 | locus YOR106W, strain vam3, stronger effect = lower value 1.03 | locus YOR231W, strain MKK1, stronger effect = lower value 0.952 | locus YOR265W, strain rbl2, stronger effect = lower value 0.987 | locus YOR270C, strain vph1, stronger effect = lower value 1.06 | locus YOR290C, strain snf2, stronger effect = lower value 1.01 | locus YPL051W, strain arl3, stronger effect = lower value 1.01 | locus YPL078C, strain atp4, stronger effect = lower value 1.04 | locus YPL106C, strain sse1, stronger effect = lower value 0.931 | locus YPL240C, strain hsp82, stronger effect = lower value 0.963 | locus YPL256C, strain CLN2, stronger effect = lower value 0.942

Nc1ncnc2c1ncn2C1OC2COP(O)(=S)O[C@@H]2[C@@H]1O (some centres undefined)
inactive: locus YAL013W, strain DEP1, stronger effect = lower value 1.01 | locus YAL040C, strain CLN3, stronger effect = lower value 1.01 | locus YDR150W, strain NUM1, stronger effect = lower value 1.02 | locus YDR363W, strain ESC2, stronger effect = lower value 0.99 | locus YER002W, strain NOP16, stronger effect = lower value 0.989 | locus YGR078C, strain PAC10, stronger effect = lower value 1 | locus YJR075W, strain HOC1, stronger effect = lower value 0.997 | locus YNL128W, strain TEP1, stronger effect = lower value 1.01 | locus YNL153C, strain GIM3, stronger effect = lower value 1.03 | locus YNL175C, strain NOP13, stronger effect = lower value 1.03 | locus YNL197C, strain WHI3, stronger effect = lower value 1.02 | locus YNL224C, strain SQS1, stronger effect = lower value 1.02 | locus YOR083W, strain WHI5 (second series), stronger effect = lower value 0.997 | locus YPL241C, strain CIN2, stronger effect = lower value 1.01
